Compound activity from PubChem.
Compounds with a hit are over-represented: about 2.3% of the library has one in this group of screens.
Tau fibril ThT: tau fibrillization inhibition (ThT binding). AID 1460. recombinant tau K18 P301L, heparin-induced fibrillization, ThT fluorescence. P10636. Potency, µM (doses to about 57.4 µM), for the others: at the top dose activity, negative = inhibition, hits mostly inhibitors. 2.1% of 270,000 active; note: potency is the fitted concentration of half-maximal effect; nearly all actives have a fitted effect of over 55% in size
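Fibril formation assay: tau K18 P301L at 15 uM with trace Alexa 594 label, heparin inducer 20 uM, pH 7 sodium acetate buffer, 37 C for 6 hr; endpoint ThT signal.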
Coupling enz: counter-screen for Giardia aldolase inhibitors: coupling enzyme system. coupling enzyme system counterscreen, AmpLite Red fluorescence. 0.67% of 290,000 active. AID 2472. activity change, negative = inhibition, % at 58.2 µM, hits read low; in the data active = activity change below about -30%
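Fluorescence at 525 nm excitation and 598 nm emission measured inhibition of the coupled detection system without aldolase. Compounds (at 57.5 uM final) were preincubated 10 min at room temperature with coupling enzyme reagent before a 20 min substrate/AmpLite Red step.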
Tau fibril FP: inhibitors of human tau fibril formation. P10636. K18 P301L tau heparin fibrillization, Alexa594 FP, 6 h. Potency, µM (titrated, usually from 57.7 µM), without a hit: top-dose activity, negative = inhibition, most hits filed as inhibitors. 0.39% of 280,000 active. AID 1468; note: potency is the fitted concentration of half-maximal effect; nearly all actives have a fitted effect of over 55% in size
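Read-out: fluorescence polarization of Alexa 594-labeled tau (0.24 uM), 555 nm excitation, 632 nm emission. Mixtures held 15 uM unlabeled K18 P301L, compound and 20 uM heparin, pH 7 acetate buffer, incubated 6 hr at 37 C.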
USP1 inh: blocks the human USP1/UAF1 deubiquitinase complex | recombinant USP1/UAF1, Ub-Rhodamine cleavage fluorescence | Potency, µM (series often up to 57.1 µM), inactives show at the highest dose activity change, negative = inhibition, usual class: inhibitors | 0.23% of 390,000 active | AID 743255; note: potency is the fitted concentration of half-maximal effect; nearly all actives have a fitted effect of over 60% in size
Target sequence (O94782 whole entry, looked up): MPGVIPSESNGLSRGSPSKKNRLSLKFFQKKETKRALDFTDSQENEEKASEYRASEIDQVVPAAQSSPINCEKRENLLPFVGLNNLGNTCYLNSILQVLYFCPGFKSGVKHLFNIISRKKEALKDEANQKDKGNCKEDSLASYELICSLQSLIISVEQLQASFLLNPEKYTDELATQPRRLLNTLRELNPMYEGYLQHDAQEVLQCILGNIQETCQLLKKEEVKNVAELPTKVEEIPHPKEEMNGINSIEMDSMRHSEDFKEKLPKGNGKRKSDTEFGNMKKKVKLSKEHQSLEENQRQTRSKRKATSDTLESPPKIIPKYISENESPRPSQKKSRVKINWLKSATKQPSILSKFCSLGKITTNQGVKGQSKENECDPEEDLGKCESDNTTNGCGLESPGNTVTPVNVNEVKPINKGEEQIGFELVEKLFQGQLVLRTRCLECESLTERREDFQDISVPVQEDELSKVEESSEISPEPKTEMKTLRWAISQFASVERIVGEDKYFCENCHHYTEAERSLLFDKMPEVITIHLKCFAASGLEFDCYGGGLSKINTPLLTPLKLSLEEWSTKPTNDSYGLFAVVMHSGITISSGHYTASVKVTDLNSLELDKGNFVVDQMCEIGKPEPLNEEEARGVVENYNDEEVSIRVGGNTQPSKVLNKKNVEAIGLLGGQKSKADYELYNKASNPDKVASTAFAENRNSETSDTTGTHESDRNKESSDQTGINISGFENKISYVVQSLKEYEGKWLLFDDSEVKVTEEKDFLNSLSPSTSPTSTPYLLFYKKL
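USP1/UAF1 complex (1 nM) preincubated 15 min at room temperature with compound, then Ub-Rho substrate (150 nM final) added. Kinetic fluorescence at 480/540 nm over 6 reads at 60 s intervals; 50 mM HEPES pH 7.8, 0.5 mM EDTA, 0.1 mg/ml BSA, 1 mM TCEP, 0.01% Tween-20.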
Tau fluor cs: counter-screen for tau fibril formation inhibitors; tau K18 P301L (four-repeat tau fragment) Alexa594 fluorescence, heparin fibrillization; Potency, µM (top dose mostly 57.7 µM), without a hit: at the top dose activity change, negative = decrease; 0.93% of 280,000 active; AID 1463; note: potency is the fitted concentration of half-maximal effect; nearly all actives have a fitted effect of over 55% in size
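Human K18 P301L tau (15 uM unlabeled plus 0.24 uM Alexa 594-labeled, final) in 100 mM sodium acetate pH 7 was mixed with compound and 20 uM heparin and incubated 6 hr at 37 C.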
Starred values were filed as active, the others as inactive; ? = inconclusive; · = no result shown; [ ] = dose if it differs, or a comment. Unless noted, calls come from the whole dose curve; as a rule, active = well fitted curve in the direction sought with a large enough effect; inconclusive = small, poorly fitted or top-dose-only effect, or another doubt; inactive = no such curve, though single readings can be large; an effect the other way counts as inactive or inconclusive. % is set by controls: 0 for no effect and ±100 for the full control effect.

SMILES	Tau fibril ThT	Coupling enz	Tau fibril FP	USP1 inh	Tau fluor cs
COc1ccc(/C=C2\C(=O)NC(=O)c3ccccc32)cc1OC	·	·	·	1.8µM*	·
COc1ccc(Nc2cc(C)c3c(O)cccc3n2)cc1	·	-30*	?	-21%	?
CCOC(=O)C1(C)/C(=N/Nc2ccc(Cl)cc2)C(=O)C(=O)N1c1ccccc1 (stereo not drawn)	14µM*	-6	?	0%	-27%
COc1cc(C(Nc2ccccn2)c2ccc3ccc(C)nc3c2O)cc(OC)c1O (stereo not drawn)	16µM*	-9	?	-20%	?
CCc1cccc(C)c1Nc1c(-c2cccc(O)c2)nc2nc(C)cc(C)n12	?	·	13%	-13%	-28%
COc1ccc(/C=C2\SC(=S)N(NS(=O)(=O)c3ccccc3)C2=O)c(OC)c1	·	8	·	-24%	·
O=[N+]([O-])c1cccc(/C=C2\CCc3cnn(C4CCS(=O)(=O)C4)c32)c1 (stereo not drawn)	·	·	·	-27%	·
FC(F)(F)c1nc2ccccc2nc1N/N=C\c1ccccc1	14µM*	-4	1%	-16%	?
Cc1ccc(NC(=S)NCc2ccccc2)cc1S(=O)(=O)N1CCCCC1	5%	6	20µM*	-26%	13µM*[quencher]
COc1cccc(Cn2c(NCc3ccc(C)cc3)nc3c2c(=O)n(C)c(=O)n3C)c1	-2%	·	11%	-12%	-24%
O=C(Nc1cc(Cl)cc(Cl)c1)c1ccc(F)c(S(=O)(=O)N2CCCC2)c1	-5%	·	14µM*	?	?
O=C1C(Nc2ccccc2)=C/C(=N/S(=O)(=O)c2cccs2)c2ccccc21	3.5µM*	-38*	?	2.5µM*	8.9µM*[quencher]
COc1ccccc1[C@H]1C(c2cccc(Cl)c2)=NN(c2ccccc2)[C@@H]1CO	-17%[81.4 µM]	-4	?	?	20µM*[quencher]
O=C(O)c1cccc(Nc2cc(Cl)c3nonc3c2[N+](=O)[O-])c1	3.5µM*	2	2%	-26%	?
NC(=O)N/N=C/c1cn(-c2ccccc2)nc1-c1ccccc1	4%	-2	-14%	4%	-24%
CCOC(=O)c1c(NC(=O)c2cc3nc(-c4ccc(OC)cc4)cc(C(F)(F)F)n3n2)sc2c1CCC(C)C2 (stereo not drawn)	1%	·	0%	?	3%
COc1ccc(N2CCC(CNC(=O)Nc3ccc(Cl)cc3)C2)cc1 (stereo not drawn)	?	-4	10%	-12%	?
Cc1cc(NC(=S)NC(=O)/C=C/c2ccc(S(=O)(=O)N3CCOCC3)cc2)ccc1Br	?	-1	?	-14%	-16%
Cc1nn(-c2nc(-c3ccc(F)cc3)cc(C(F)(F)F)n2)c(C)c1Cl	?	·	-4%	?	-22%
N#Cc1cn(CCCOc2ccccc2)c2ccccc12	?	2	-14%	-16%	-30%
CSc1cccc(NC(=O)c2c(Cl)cnn2C)c1	-2%	3	3%	0%	-2%
CC(C)COC(=O)c1ccc2c(c1O)C(=O)c1ccccc1C2=O	13µM*	-41*	10%	-23%	?
CN1c2ccsc2C(O)=C(C(=S)Nc2ccc(F)c(Cl)c2)S1(=O)=O	20µM*	5	?	-14%	?
Cc1cc(C)c2c(=O)n(CC(=O)N3CCC(N4CCCCC4)CC3)sc2n1	25µM*	4	25µM*	-25%	?
CCN1C(=O)[C@@H]2[C@H]3C(=CC[C@H]2C1=O)C(=O)[C@H]1OC1[C@H]3O (stereo partly drawn)	4µM*	0	?	·	-26%[11.6 µM]
SMILES	Tau fibril ThT	Coupling enz	Tau fibril FP	USP1 inh	Tau fluor cs
O=C1CCN2C=Nc3cccc4ccc1c2c34	?	-30*	-5%	28µM*	-16%
CCc1c(C)c2cc3c(c(C)c2oc1=O)OCN(CCc1ccc(OC)c(OC)c1)C3	-18%	·	-8%	6%	-16%
O=C(CSc1oc(-c2ccco2)nc1S(=O)(=O)c1ccc(Cl)cc1)c1ccc(Cl)cc1	-12%	·	-14%	-16%	?
COc1cccc(C(=O)NC2CC(C)(C)Cc3c2cnn3-c2cccc(F)c2)c1OC (stereo not drawn)	·	0	·	-4%	·
O=[N+]([O-])c1cccc(C2Nc3cccc4cccc(c34)N2)c1	?	-20	0%	-23%	?
Cc1ccc(/C=N/NC(=O)CSc2nc3ccccc3n2C)s1	-23%	-32*	4%	-9%	-9%
COC(=O)CSc1nc(-c2ccccc2)cc(-c2ccco2)c1C#N	?	-32*	-19%	-16%	-28%
O=C(NC1CCCCC1)C(c1cccnc1)N(C(=O)c1ccc(Cl)nc1)C1CCCCC1 (stereo not drawn)	-5%	6	2%	-10%	-4%
CCc1ccc(/C=C(/C#N)c2nc(-c3ccc(C)cc3)cs2)cc1	?	·	-7%	-23%	?
COc1cccc(C(=O)N2CCN(Cc3ccccn3)CC2)c1OC	-3%	-55*	0%	1%	-5%
CCOC(=O)c1cccc(NC(=O)Cn2nc3c(cc2=O)CCCC3)c1	2%	·	6%	-12%	0%
CN(c1ccccc1)S(=O)(=O)c1cccc(C(=O)NCC(=O)Nc2ccc(F)c(F)c2F)c1	·	·	·	-23%	·
O=C(c1ccc(-c2cccc(Cl)c2Cl)o1)N1CCOCC1	-5%	2	-7%	-11%	-1%
CCOC(=O)CC(=O)CSc1nc(-c2cccnc2)cc(C)c1C#N	-7%	0	0%	-7%	-12%
COc1ccccc1C1Nc2cccc3cccc(c23)N1	22µM*	-11	-12%	-20%	?
Cc1ccccc1-n1c(=O)/c(=C\c2ccco2)s/c1=C(/C#N)C(=O)Nc1ccccc1	16µM*	-14	?	-12%	-29%
COc1ccc(CCn2c3c(c(=O)[nH]c2=O)C(NC(=O)c2ccccc2)(C(F)(F)F)C(=O)N3)cc1OC (stereo not drawn)	-4%	·	-3%	-7%	-4%
Cc1sc2ccc3sccc3c2[n+]1C	25µM*	-1	?	-19%	-24%
Cc1ccc(C)c(/C=C/C(=O)c2ccccc(=O)c2O)c1	22µM*	-1	?	-26%	?
N#CC(C#N)=C1C(=O)N(CCN2CCOCC2)c2ccccc21	·	-36*	?	-24%	-14%
O=C(O)c1ccnc(C(=O)O)c1	1%	-72*	?	-14%	-10%
O=C(N/N=C/c1c[nH]c2ccccc12)C1CC1c1ccccc1 (stereo not drawn)	?	-3	4%	-14%	14µM*[quencher]
CSc1cccc(NC(=O)/C=C/c2cccc(Cl)c2)c1	19%	-4	?	-15%	13µM*[quencher]
Cc1ccc2c(c1)N(C(=O)CCC(=O)NCc1cccs1)CC(C)O2 (stereo not drawn)	10%	·	-5%	-5%	1%
Cc1cc(C)c(C(=O)/C=C/c2ccco2)c(=O)[nH]1	22µM*	-17	?	-12%	-23%
COc1ccc(OC)c(NC(=O)c2nc(S(=O)(=O)Cc3ccc(F)cc3)ncc2Cl)c1	13µM*	·	1%	-21%	?
COCCNC(=O)CSc1nnc2c(Cl)cc(Cl)cn12	13µM*	1	25µM*	-9%	-22%
CC(=O)c1ccc(N2CCN(CC(=O)N(CC(C)C)c3c(N)n(CC(C)C)c(=O)[nH]c3=O)CC2)cc1	-10%	0	-4%	-15%	0%
